SMILES strings stand for the structures. A structure can be active in one record and inactive in another. The source made the active and inactive calls. How the source made its calls: active means hit-call score of the fitted dose curve at least 0.9, where 1 is the maximum; inactive means score below 0.9.

Read-out in the assay: TIMP metallopeptidase inhibitor 1 (TIMP1), TIMP1 (gene 7076)
The assay can be described thus: BSK_MyoF_TIMP1: BioMAP Diversity Plus: MyoF Assay for TIMP metallopeptidase inhibitor 1 (TIMP1) Biomarker Activity (AID 2284269). Particulars: primary human lung fibroblasts. In outline:
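Primary human lung fibroblasts, MyoF multiplex system; chemical exposure 24 h; TIMP-1 by ELISA; positive fitting direction vs DMSO control.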
With `O=S(=O)(F)C(F)(F)C(F)(F)C(F)(F)C(F)(F)C(F)(F)C(F)(F)C(F)(F)C(F)(F)F`, the outcome was inactive.
Same read-out and setting: next, `FC(F)(F)C(F)(C(F)(F)F)C(F)(F)C(F)(F)CC1CO1` (configuration not stated): “inactive”; `O=C(O)C(F)(F)C(F)(F)C(=O)O`: “inactive”.
On the same count and under the same terms, next, `CCOP(=S)(OCC)SCn1nnc2ccccc2c1=O`: “inactive”.
Still for that read-out and setting: in the case of `OCC(F)(F)OC(F)(F)C(F)(F)OC(F)(F)C(F)(F)OC(F)(F)CO` it was “inactive”; in that of `c1ccc2c(c1)sc1ccccc12`, “inactive”.
Turning to `Nc1ccc([N+](=O)[O-])cc1Cl`, the result was inactive.
The same measure, in the same setting: next, `NC(=O)C(F)(F)C(F)(F)F`: “inactive”.
The same measure, in the same setting: next, `CCOP(=S)(OCC)SCS(=O)(=O)CC`: “inactive”; `COC(=O)C(F)(F)C(F)(F)OC(F)(C(F)(F)F)C(F)(F)OC(F)=C(F)F` (configuration not stated): “inactive”.
As to `CCCCC(CC)COP(=O)(Oc1ccccc1)Oc1ccccc1` (configuration not stated), the AC50 is 6.48 µM (active).
In the case of `C=CC(=O)OCC(F)(F)C(F)F`, the AC50 was 47.6 µM (active) and the result was inactive.
On to `CCOP(=S)(S)OCC`, for which the result was inactive.
As for `CCCCOCCOP(=O)(OCCOCCCC)OCCOCCCC`, the result was inactive.
`N#Cc1c(-c2ccc(Cl)cc2)[nH]c(C(F)(F)F)c1Br`: the concentration at half-maximal activity (AC50) was 20 µM (active).
`Cc1ccc2c(c1N)C(=O)c1ccccc1C2=O`: the result was inactive.
Regarding `CC(C)(C)c1ccccc1OP(=O)(Oc1ccccc1)Oc1ccccc1`, the half-maximal activity concentration (AC50) is 26.8 µM (active).
For `CCOP(=S)(OCC)SCSc1ccc(Cl)cc1`, the result was inactive.
Still for that read-out and setting: next, `O=C(O)C(F)(OC(F)(F)C(F)(F)C(F)(F)F)C(F)(F)F` (configuration not stated): “inactive”; `O=C(O)C(F)(F)OC(F)(F)C(F)(F)OC(F)(F)F`: “inactive”.
Take `CC(C)Nc1ccc(Nc2ccccc2)cc1`: the AC50 is 20 µM (active).

The term AC50 denotes the concentration giving half of the maximal activity seen.
